Screening results as filed in PubChem BioAssay.
An excerpt weighted towards active compounds, which were near 1.2% of everything screened.
miR122 inh: miR-122 Renilla sensor signal increase in Huh7, primary screen, miR-122 inhibitor project, cell-based, single point, plate reader | Huh7 miR-122 Renilla luciferase sensor, 48 h; neutral wells = 0, positive control = 100 | activation (reporter increase), % at 12.5 µM | 0.3% of 340,000 active;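 active = mean replicate activation score at least 90 and every replicate individually at or above 90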;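 note: higher luciferase means less miR-122 activity so hits act as miR-122 inhibitors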
C2C12 statin: suppressors of statin myotoxicity in C2C12 myotubes, primary screen, cell-based, single point, plate reader; C2C12 myotubes + simvastatin, ATP luminescence, 48 h; scaled: DMSO 0, geranylgeraniol control 100; rescue of ATP level, % at 7.49 µM; 0.78% of 330,000 active;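 active = mean ATP rescue above about 67%, or every replicate alone reaching that limit, limit read from the data, passing the limit was not always enough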;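 note: myotubes were challenged with 10 µM simvastatin during compound exposure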
NSD2 inh: NSD2 histone methyltransferase inhibitors, primary screen, biochemical, AlphaScreen, single concentration, set 2. Histone-lysine N-methyltransferase NSD2 (Homo sapiens), O96028. AID 743445, 2014. NSD2 peptide methylation, 120 min. inhibition, % at 12.5 µM. 0.54% of 310,000 active; in the data active = inhibition above about 50%
PglD DTNB: C. jejuni PglD acetyltransferase inhibitors, primary screen, biochemical, DTNB colorimetric, single point | UDP-N-acetylbacillosamine N-acetyltransferase PglD (Campylobacter jejuni) | purified PglD enzyme, DTNB colorimetric CoA detection | inhibition, % at 12.5 µM | 0.098% of 360,000 active | AID 602405, 2012; in the data active = inhibition above about 16%, passing the limit was not always enough
* = called active by the depositor; [ ] = another dose, or the depositor's remark.

`COc1ccccc1C(=O)N1C[C@H]2[C@@H](c3ccccc31)[C@@H](CO)N2C(=O)C1CCOCC1` gave miR122 inh 0[16.7 µM], C2C12 statin 3 and PglD DTNB -8.
`COc1ccc(S(=O)(=O)Nc2cccc3c2O[C@H](CN(C)C(=O)Nc2ccc(F)cc2)[C@H](C)CN([C@@H](C)CO)C3=O)cc1` gave miR122 inh -3[16.7 µM], C2C12 statin 130* and PglD DTNB 6.
For CCCCCNC(=O)c1ccc2c(=O)[nH]c3c(C(=O)NCC4CCCO4)sc(=S)n3c2c1 (configuration not stated) the results were miR122 inh -3, C2C12 statin 118*, NSD2 inh 32 and PglD DTNB -6.
CCCn1c(=S)[nH]c2cc(C(=O)N3CCN(C(=O)OCC)CC3)ccc2c1=O was read as miR122 inh 0, C2C12 statin 9, NSD2 inh -1 and PglD DTNB -7.
For CC1(C)CC(NC(=O)CCc2nnc(CCCCc3ccccc3)o2)CCO1 (configuration not stated) the results were NSD2 inh 0.
Screening CC(C)(C)n1nnnc1C(c1cccs1)N(Cc1ccccc1)Cc1cccnc1 (configuration not stated) returned miR122 inh 2, C2C12 statin 124* and PglD DTNB 9.
Screening CCCSc1nc(N)c2c3c(sc2n1)CN(C)CC3 returned miR122 inh -3, C2C12 statin 99* and PglD DTNB 4.
CC(=O)OC12CC3CC(C1)C(=NO)C(C3)C2 was read as miR122 inh -9, C2C12 statin 94*, NSD2 inh -2 and PglD DTNB 1.
For C[C@@H](NC(=O)C[C@H]1C=C[C@@H](NC(=O)Nc2ccc3c(c2)OCO3)[C@@H](CO)O1)c1ccccc1 the results were miR122 inh 1[16.7 µM], C2C12 statin 28 and PglD DTNB -5.
Cc1ccccc1-c1nnc(SCC(=O)NC2CCCCC2)o1 was read as miR122 inh 4, C2C12 statin 78* and NSD2 inh 0.
For C[C@@H]1CN([C@@H](C)CO)S(=O)(=O)c2ccc(-c3ccccc3)cc2O[C@H]1CN(C)Cc1cccc(F)c1 the results were miR122 inh 24[16.7 µM], C2C12 statin -70 and PglD DTNB 2.
For COc1ccccc1CC(=O)Nc1cc(C)on1 the results were miR122 inh -3, C2C12 statin 2 and NSD2 inh -2.
C[C@H]1CN([C@@H](C)CO)S(=O)(=O)c2ccc(C#CC3CC3)cc2O[C@@H]1CN(C)Cc1cncnc1 was read as miR122 inh 9[16.7 µM] and C2C12 statin -44.
Cc1cccc(OCCCC(=O)Nc2ccccc2C(F)(F)F)c1 was read as miR122 inh 2, C2C12 statin 97*, NSD2 inh -5 and PglD DTNB -3.
CO[C@H]1CN(C)C(=O)c2ccc(NC(=O)Nc3cccc(F)c3)cc2OC[C@@H](C)N(C(=O)C2CC2)C[C@@H]1C was read as miR122 inh -4[16.7 µM] and C2C12 statin 0.
For C[C@@H]1CN([C@H](C)CO)C(=O)c2cccc(NC(=O)c3ccc(-c4nccs4)cc3)c2O[C@@H]1CN(C)Cc1ccc(C(=O)Nc2ccccc2N)cc1 the results were miR122 inh 203*[16.7 µM] and PglD DTNB 0.
Screening O=C(Nc1ccccc1)c1cccc(N2C(=O)CCC2=O)c1 returned miR122 inh 6, C2C12 statin 97*, NSD2 inh -2 and PglD DTNB -7.
Cc1noc(C)c1S(=O)(=O)N(C)C[C@@H]1Oc2c(NC(=O)C3CCCCC3)cccc2C(=O)N([C@H](C)CO)C[C@@H]1C was read as miR122 inh 197*[16.7 µM], C2C12 statin -83 and PglD DTNB 7.
`O=C(C[C@@H]1CC[C@@H](NC(=O)C2CC2)[C@@H](CO)O1)NC1CCC1` gave miR122 inh 3[16.7 µM], C2C12 statin 5 and PglD DTNB -2.
For O=C(Cc1coc(-c2ccc(F)cc2)n1)Nc1ccccc1 the results were miR122 inh -8, C2C12 statin 106*, NSD2 inh 0 and PglD DTNB 5.
O=C1C(=O)c2ccccc2C(O)=C1CCCCl was read as NSD2 inh 106* and PglD DTNB 2.
For Cc1cc([N+](=O)[O-])cc2ncccc12 the results were miR122 inh -6 and NSD2 inh -3.
`CNCc1ccccc1OCC(=O)Nc1ccccc1` gave miR122 inh 22, C2C12 statin -3, NSD2 inh 40 and PglD DTNB 3.
CC(=O)OC1CC(n2ccc(NC(=O)c3ccccc3)nc2=O)OC1CO (configuration not stated) was read as miR122 inh -3, C2C12 statin 128*, NSD2 inh 3 and PglD DTNB -6.
For COC(=O)c1c(C(=O)OC)c2cc(C)ccn2c1Cl the results were miR122 inh -1, C2C12 statin 101*, NSD2 inh -6 and PglD DTNB -6.
For CC(=O)C1=C(O)C(=O)N(Cc2ccco2)C1c1ccccc1F (configuration not stated) the results were NSD2 inh -1.
`Cc1oc2cc(O)cc(C)c2c(=O)c1-c1cnn(-c2ccccc2)c1` gave miR122 inh -9, C2C12 statin 89*, NSD2 inh 0 and PglD DTNB -1.
COc1ccc(S(=O)(=O)Nc2ccc3c(c2)C(=O)N([C@@H](C)CO)C[C@H](C)[C@H](CN(C)Cc2ccc4c(c2)OCO4)OCCCC[C@@H](C)O3)cc1 was read as miR122 inh -9[16.7 µM], C2C12 statin 11 and PglD DTNB 3.
For Nc1scc2c(C(=O)N/N=C/c3ccc(Cl)cc3)nn(-c3ccccc3)c(=O)c12 the results were miR122 inh 3, NSD2 inh 73* and PglD DTNB 2.
O=C(COc1ccc2c3c(c(=O)oc2c1)CCC3)N1CCCC1 was read as miR122 inh -9, C2C12 statin -6, NSD2 inh -6 and PglD DTNB 2.
Screening Cc1noc(C)c1NC(=O)N(C)C[C@@H]1Oc2ccc(NS(C)(=O)=O)cc2C(=O)N([C@H](C)CO)C[C@H]1C returned miR122 inh -3[16.7 µM], C2C12 statin 13 and PglD DTNB -1.
